The source of these data is PubChem BioAssay.

The nature of assay [1]: inhibitors of TNFa-induced NFkB p65 translocation, primary screen, imaging, HUVEC, MLSMR starter and 10KST1 sets (AID 438;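 active = inhibition above 20% together with a positive visual image hit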;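 note: compound added about 3h40 before a 20 min TNFalpha stimulation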;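 for inhibition: signal is the nuclear over cytoplasmic p65 intensity ratio per well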). The conditions noted are these: HUVEC TNFa-induced p65 nuclear translocation; cell count: measured here: nuclei count (cytotoxicity indicator), at 2.08 µM; inhibition: at 2 µM, stronger effect = higher value, 0% TNFa-plus-vehicle, 100% no-TNFa wells.
Assay [2] can be described thus: inhibitors of mutant huntingtin aggregation, primary screen, imaging, exon1htt(103Q)mCFP cells, high-content imaging (AID 483;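 active = visual image review flags a hit and inhibition of aggregation exceeds 20%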;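 note: compound exposure lasted 3 days before fixation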;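 for nuclei count: percent of the per-plate median nuclei count of sample wells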). The conditions noted are these: exon1htt(103Q)mCFP cell line, aggregate imaging, at 2 µM; inhibition of aggregation: stronger effect = higher value; nuclei count: measured here: cell count, toxicity.
Assay [3] in a line: inhibitors of E-selectin induction by TNFa, primary screen, imaging, HUVEC, immunofluorescence, MLSMR starter and 10KST1 sets (AID 487;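 active = visually confirmed hit in the image check and inhibition above 20%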;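 for inhibition: signal is fraction of cell area covered by stained E-selectin grains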;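 for nuclei count: 100% = median nuclei count of all wells on the same plate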). The conditions noted are these: HUVEC TNFalpha-induced E-selectin immunofluorescence imaging, at 2 µM; inhibition: stronger effect = higher value; nuclei count: measured here: cell number, toxicity.
Assay [4] can be described thus: DUSP6 inhibitors restoring Erk phosphorylation by chemical complementation, primary imaging in DUSP6-transfected HeLa (AID 609;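 active = compounds giving at least 50% inhibition in the cell-based MKP-3 phosphatase rescue imaging test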;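 for inhibition: phospho-Erk level distribution per well compared with pooled transfected vehicle control wells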). The conditions noted are these: HeLa MKP-3 transfected, phospho-Erk imaging KS statistic, at 10 µM, cells stimulated with TPA for 15 min.
In assay [5] the target is Dual specificity protein phosphatase 6 (Homo sapiens) (UniProt Q16828). The description is as above. The conditions noted are these: HeLa MKP-3 transfected, phospho-Erk imaging KS statistic; at 10 µM; stronger effect = higher value; cells stimulated with TPA for 15 min.
The target of assay [6] is Voltage-gated potassium channel subunit beta-2 (Rattus norvegicus) (UniProt P62483). Put plainly: KvBeta enzyme negative modulators, primary screen, biochemical, NADPH fluorescence (AID 622;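 active = fluorescence slope higher than the sample average by over 3 SD, cut at about -0.22 in these data, passing the limit was not always enough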;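 note: slope of raw intensity against log time taken from 70 to 1610 s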). The conditions noted are these: recombinant KvBeta, 4-cyanobenzaldehyde reduction, at 10 µM, stronger effect = higher value.
Assay [7] shares this target. The assay can be described thus: KvBeta positive modulators, primary screen, biochemical, NADPH fluorescence (AID 623).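 Note: fluorescence intensity change per second fitted from 20 to 320 s.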 The conditions noted are these: Recombinant KvBeta, NADPH fluorescence decrease slope, 10 min; at 10 µM; stronger effect = lower value.
Assay [8] has as its target Alpha-2C adrenergic receptor (Homo sapiens) (UniProt P18825). The assay can be described thus: modulators of alpha2C/GIRK thallium flux, primary screen, cell-based, HEK293 alpha2C/GIRK1/2 (AID 624;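 active = fluorescence slope after compound addition differing from the mean of all screened samples at 99.7% confidence, in either direction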;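 note: slope of fluorescence ratio to pre-addition baseline per second over 15 to 24 s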). The conditions noted are these: thallium flux BTC fluorescence, at 10 µM, actives lie on both sides.
Assay [9] is described as follows: inhibitors of larval lipid processing in zebrafish, primary screen, whole organism, PED6 fluorescence, gall bladder and intestine (AID 686;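 active = a full or partial loss of lipid-probe fluorescence in the fish gall bladder, intestine or both, judged by eye; inactive = no fluorescence loss, or compound toxic to the fish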;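 note: larvae 5 to 7 days old with five fish per well; signal comes from phospholipase A2 cleavage of quenched PED6 carried via bile; overnight exposure to compound and PED6 before scoring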). The conditions noted are these: Zebrafish larvae PED6 lipid processing, fluorescence scoring; screened at 20 µM (by protocol).
Assay [10] can be described thus: inhibitors of Chlamydomonas gravitaxis, primary screen, whole organism, Chlamydomonas reinhardtii, WT vs cilia-less mutant, absorbance, 96-well (AID 463189;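 active = inhibition at or above 50% relative to wild type and mutant plate controls; inactive = inhibition below 50%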;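 note: 0% = wild type cc124 cells in DMSO and 100% = ciliumless bld1 mutant cells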). The conditions noted are these: OD600 absorbance, 2 days, at 10 µM, stronger effect = higher value.
The nature of assay [11]: inhibitors of Sendai virus-induced IRF3 signaling, primary screen, TLR/RLR signaling modifier project, cell-based, Sendai virus stimulus, luciferase, 10K MLSCN set (AID 602276;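 active = inhibition at or above 50% at 10 µM; inactive = inhibition below 50%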;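 note: firefly luciferase from ISG56 promoter only with Renilla not read in this screen; 0% = Sendai virus plus DMSO and 100% = medium plus DMSO without virus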). The conditions noted are these: HEK293 RL24 IRF3 luciferase reporter, at 10 µM, stronger effect = higher value. (In general: In a reporter assay the amount or activity of a reporter protein is the signal.)
Assay [12] in a line: inhibitors of poly I:C-induced TLR3 signaling, primary screen, cell-based, poly I:C stimulus, luciferase, 10K MLSCN set (AID 602277;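 active = inhibition of the reporter signal at or above 50%; inactive = inhibition below 50%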). The conditions noted are these: HEK293-TLR3 RL24 IRF3 luciferase reporter, at 10 µM, stronger effect = higher value.
[13] abbreviates: measured here: cell density z-score.
The mark [14] stands for this setting: measured here: nuclear c-Myc green intensity z-score.
Where [15] appears, read: measured here: nuclear pErk red intensity z-score, stronger effect = higher value.

“And” between values parts separate entries of the source, which are not always exact repeats. Equal values may be shown once. The source made the active and inactive calls.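 Rule for the calls, unless noted: active = NADPH fluorescence slope more negative than the mean of all samples by about 3 SD, 99.7% confidence; inactive = the rest.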

Sequence of Alpha-2C adrenergic receptor (Homo sapiens) (P18825 whole entry, looked up): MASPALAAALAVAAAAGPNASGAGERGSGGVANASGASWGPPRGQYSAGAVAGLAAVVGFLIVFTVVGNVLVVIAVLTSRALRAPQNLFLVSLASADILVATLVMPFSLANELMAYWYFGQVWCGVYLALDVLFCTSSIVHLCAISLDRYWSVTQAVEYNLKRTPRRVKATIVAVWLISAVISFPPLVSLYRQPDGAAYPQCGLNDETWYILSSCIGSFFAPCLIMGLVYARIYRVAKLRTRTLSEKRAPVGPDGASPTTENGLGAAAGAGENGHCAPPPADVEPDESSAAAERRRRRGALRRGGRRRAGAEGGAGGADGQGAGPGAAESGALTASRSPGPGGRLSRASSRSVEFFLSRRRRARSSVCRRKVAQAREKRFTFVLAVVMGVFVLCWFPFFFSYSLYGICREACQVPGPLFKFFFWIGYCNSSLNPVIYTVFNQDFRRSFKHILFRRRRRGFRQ
Sequence of Voltage-gated potassium channel subunit beta-2 (Rattus norvegicus) (P62483 whole entry, looked up): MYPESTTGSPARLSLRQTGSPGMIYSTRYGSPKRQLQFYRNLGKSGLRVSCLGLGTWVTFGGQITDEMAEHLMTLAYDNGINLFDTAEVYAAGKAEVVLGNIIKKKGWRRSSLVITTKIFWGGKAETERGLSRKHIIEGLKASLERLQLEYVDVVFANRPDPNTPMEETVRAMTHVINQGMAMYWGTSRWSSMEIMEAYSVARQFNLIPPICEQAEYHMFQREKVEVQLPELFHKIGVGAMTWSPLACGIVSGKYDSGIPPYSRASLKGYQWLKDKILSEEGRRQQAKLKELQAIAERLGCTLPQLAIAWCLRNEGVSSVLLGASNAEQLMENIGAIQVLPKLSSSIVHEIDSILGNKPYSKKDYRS
Sequence of Dual specificity protein phosphatase 6 (Homo sapiens) (Q16828 whole entry, looked up): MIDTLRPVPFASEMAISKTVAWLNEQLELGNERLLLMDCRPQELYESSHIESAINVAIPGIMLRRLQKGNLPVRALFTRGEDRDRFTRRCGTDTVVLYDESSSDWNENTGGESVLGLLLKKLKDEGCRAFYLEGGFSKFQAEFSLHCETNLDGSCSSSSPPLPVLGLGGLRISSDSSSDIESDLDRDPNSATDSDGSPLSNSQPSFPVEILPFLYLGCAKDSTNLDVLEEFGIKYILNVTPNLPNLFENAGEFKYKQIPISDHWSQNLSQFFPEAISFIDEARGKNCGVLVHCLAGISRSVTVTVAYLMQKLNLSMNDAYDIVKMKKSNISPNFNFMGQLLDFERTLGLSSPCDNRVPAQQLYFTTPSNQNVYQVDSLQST

The inhibition is the drop in the measured response relative to a control, in per cent. Turning to `O=C(O)c1ccccc1Nc1cccc(C(F)(F)F)c1`, in assay [1], the cell count amounted to 626. For the same molecule, the inhibition in [1] was 3.3% (inactive); in [3], -44.4% (inactive); in [5], 23.4% (inactive); in [10], -7.16% (inactive); in assay [11], 5.42% (inactive); in assay [12] it was 28.4% (inactive). Moreover, the inhibition of aggregation in assay [2] is -7.4% (inactive). Moreover, the nuclei count came to 99.3% in assay [2] and 131% in assay [3]. In addition, the z-score in assay [4] (setting [13]) was 0.0659; in [4] (setting [14]), 0.639; in assay [4] (setting [15]), -1.06. Also, the fluorescence slope in [6] is -0.455 (inactive). Also, the NADPH fluorescence slope in assay [7] is -3.9e-05 (inactive). The slope in [8] was 0.00472 (inactive). Besides, the molecule was called inactive in assay [9].

On to `C1CCC(C(CC2CCCCN2)C2CCCCC2)CC1` (stereo not given), for which the cell count in assay [1] was determined as 585. For the same molecule, the inhibition in [1] was 4.5% (inactive); in assay [3] it was 0.5% (inactive); in assay [5], 8% (inactive); in [10], 162% (active); in [11], 33.8% (inactive); in [12] it was 36.5% (inactive). In assay [2], the inhibition of aggregation is -15.7% (inactive). For the same molecule, the nuclei count worked out at 101% in assay [2] and 138% in [3]. In addition, the z-score in [4] (setting [13]) came to 0.673; in assay [4] (setting [14]), 1.64; in assay [4] (setting [15]), 0.659. For the same molecule, the fluorescence slope in assay [6] is -0.498 (inactive). For the same molecule, the NADPH fluorescence slope in [7] was -1.1e-05 (inactive). The slope in assay [8] was 0.0027 (inactive). Moreover, in assay [9], the molecule was classed as inactive.

For the molecule `O=C(CCNNC(=O)c1ccncc1)NCc1ccccc1`, the cell count in assay [1] turned out to be 595. Moreover, the inhibition was 2.2% (inactive) in assay [1]; -81.8% (inactive) in [3]; 8% (inactive) in [5]; 4.6% (inactive) and 1.15% (inactive) in assay [10]; -7.31% (inactive) in assay [11]; 21.4% (inactive) in assay [12]. Besides, in assay [2], the inhibition of aggregation was -4.6% (inactive). Moreover, the nuclei count in assay [2] stood at 104%; in assay [3] it was 117%. Moreover, the results for the z-score in assay [4] (setting [13]), in [4] (setting [14]) and in assay [4] (setting [15]) were -1.05, -0.737 and 0.12, respectively. The fluorescence slope in [6] was -0.485 (inactive). In addition, the NADPH fluorescence slope in [7] was -7.6e-05 (inactive). For the same molecule, the slope in assay [8] was 0.00448 (inactive). Further, the molecule was called inactive in assay [9].

`COc1cccc(Cn2c(Oc3ccccc3)nc3c2c(=O)n(C)c(=O)n3C)c1`: the cell count in assay [1] was 373. For the same molecule, the inhibition in assay [1] is -4.8% (inactive); in assay [3], -67.3% (inactive); in assay [5], 1.04% (inactive); in assay [10], 8.33% (inactive); in [11], 19.3% (inactive); in assay [12], 10.3% (inactive). Further, the inhibition of aggregation in assay [2] is 17.7% (inactive). For the same molecule, the nuclei count in assay [2] is 87.9%; in assay [3], 150%. Further, the figures for the z-score in [4] (setting [13]), in assay [4] (setting [14]) and in [4] (setting [15]) were -0.332, -0.584 and 0.142, respectively. Also, in assay [6], the fluorescence slope is -0.369 (inactive). Besides, the NADPH fluorescence slope in assay [7] was -2.2e-05 (inactive). In addition, the slope in [8] is 0.00481 (inactive). In addition, the call in assay [9] was inactive.

For `CCC1=C(C(=O)OC)C(c2cc(OC)ccc2OC)C(C#N)=C(N)O1` (stereo not given), the cell count in assay [1] is 296. Moreover, the inhibition is -8.8% (inactive) in assay [1]; -58% (inactive) in [3]; 5.65% (inactive) in assay [5]; -0.583% (inactive) in [10]; 17% (inactive) in assay [11]; 24% (inactive) in [12]. The inhibition of aggregation in assay [2] was 6.8% (inactive). Further, the nuclei count in [2] turned out to be 106%; in assay [3] it was 129%. For the same molecule, the z-score is 1.11 in [4] (setting [13]), 0.712 in assay [4] (setting [14]) and -2.04 in assay [4] (setting [15]). Further, the fluorescence slope in assay [6] was -0.478 (inactive). Moreover, in [7], the NADPH fluorescence slope is -0.000233 (inactive). In addition, in assay [8], the slope is 0.00469 (inactive). In addition, the molecule was classed as inactive in [9].

On to `CCCOc1ccc(N2C(=O)C3ON(c4ccccc4)C(c4ccc(O)c(OC)c4)C3C2=O)cc1` (stereo not given), for which the cell count in [1] was 413. Further, the inhibition in [1] was -5.2% (inactive); in [3], -53.3% (inactive); in assay [5], 7.42% (inactive); in assay [10] it was -8.77% (inactive); in [11], 16.5% (inactive); in assay [12] it was 16.8% (inactive). Moreover, the inhibition of aggregation in [2] is 2.2% (inactive). For the same molecule, the nuclei count came out at 110% in assay [2] and 124% in assay [3]. In addition, the z-score in [4] (setting [13]) was 0.885; in assay [4] (setting [14]), -0.229; in assay [4] (setting [15]), -0.338. Further, the fluorescence slope in assay [6] was -0.41 (inactive). Also, the NADPH fluorescence slope in assay [7] was -0.0001 (inactive). Also, in assay [8], the slope was 0.00809 (inactive). The outcome in assay [9] was inactive.

For the molecule `COc1ccc2c(c1OC)C(=O)OC2C1c2c(cc3c(c2OC)OCO3)CCN1C` (stereo not given), the cell count in assay [1] is 463 and 544. Further, the inhibition in assay [1] is -10.9% (inactive) and 0.8% (inactive); in [3], -43.9% (inactive) and -115% (inactive); in [5], 5.42% (inactive); in assay [10] it was 19.2% (inactive); in assay [11], 23.1% (inactive) and 13.1% (inactive); in [12] it was 29.1% (inactive) and 24% (inactive). Moreover, in assay [2], the inhibition of aggregation is -1% (inactive) and -12.6% (inactive). Moreover, the nuclei count in [2] is 101% and 94.4%; in assay [3], 132% and 119%. For the same molecule, the results for the z-score in [4] (setting [13]), in assay [4] (setting [14]) and in assay [4] (setting [15]) were 1.55, -0.813 and -0.77, respectively. Further, the fluorescence slope in assay [6] was -0.541 (inactive) and -0.459 (inactive). The NADPH fluorescence slope in assay [7] was 7.5e-05 (inactive) and -6e-05 (inactive). The slope in assay [8] was 0.0053 (inactive) and 0.00526 (inactive). Also, the outcome in [9] was inactive.

For `NS(=O)(=O)c1ccc(C(=O)O)cc1`, the cell count in assay [1] worked out at 662. The inhibition in assay [1] was -3.9% (inactive); in [3], -60.6% (inactive); in assay [5], 31.1% (inactive); in assay [10], 24.6% (inactive); in [11], -11.5% (inactive); in assay [12], -18% (inactive). Further, the inhibition of aggregation in [2] is 7.9% (inactive). Also, the nuclei count in [2] was determined as 106%; in assay [3], 124%. For the same molecule, the results for the z-score in assay [4] (setting [13]), in assay [4] (setting [14]) and in assay [4] (setting [15]) were 1.84, -0.0127 and -1.63, respectively. Further, the fluorescence slope in assay [6] is -0.499 (inactive). The NADPH fluorescence slope in [7] was 3.5e-06 (inactive). The slope in [8] was 0.00388 (inactive). In addition, the result in assay [9] was inactive.

On to `Cn1nnc2c(sc3nc(N4CCOCC4)c4c(c32)CCCC4)c1=O`, for which the cell count in [1] was determined as 611. The inhibition in [1] is -5.6% (inactive); in assay [3], -120% (inactive); in [5], 28.6% (inactive); in assay [10] it was -8.88% (inactive); in [11] it was -5.47% (inactive); in assay [12] it was -2.11% (inactive). Further, the inhibition of aggregation in [2] was 21.6% (inactive). Moreover, the nuclei count in assay [2] came out at 109%; in [3], 114%. The values for the z-score in assay [4] (setting [13]), in [4] (setting [14]) and in assay [4] (setting [15]) were 3.22, -0.738 and -2.88, respectively. For the same molecule, in [6], the fluorescence slope is -0.348 (inactive). For the same molecule, the NADPH fluorescence slope in [7] is -2.4e-05 (inactive). In [8], the slope was 0.00477 (inactive). For the same molecule, the molecule was called inactive in assay [9].

For `CSC1=C(C#N)C(C)CC(=O)N1` (stereo not given), the cell count in [1] came out at 552. In addition, the inhibition in assay [1] was -5.8% (inactive); in assay [3], 1.9% (inactive); in assay [5], -5.89% (inactive); in assay [10], 19.4% (inactive); in assay [11], 13.8% (inactive); in [12], 12.5% (inactive). For the same molecule, the inhibition of aggregation in assay [2] was -2% (inactive). Besides, the nuclei count in [2] turned out to be 112%; in [3], 108%. The z-score in assay [4] (setting [13]) is -0.957; in assay [4] (setting [14]), -0.437; in assay [4] (setting [15]), 0.604. In [6], the fluorescence slope is -0.51 (inactive). Moreover, the NADPH fluorescence slope in [7] was -6.2e-05 (inactive). In addition, the slope in [8] is 0.00463 (inactive). The molecule was called inactive in [9].
